Source: PubChem BioAssay AID651640 (Broad Institute, 2012)
Where “and” joins values, the source holds several entries; their conditions need not be identical. Identical values can stand only once. About 6,000 (1.7%) of roughly 350,000 compounds were called active. Not shown: some 5% with an inconclusive outcome. Cut-off read from the data, not from the text of the source: active = CPE inhibition above about 20% (passing the limit was not always enough); inconclusive = no clear call, values can overlap the other calls; tested in BHK-21 cells. The sample as a whole holds a higher share of actives than the screen did. The source holds several records for some structures; these can differ, active in one and inactive in another.

Experiment: protection of cells from dengue 2 killing – plate reader, single concentration, primary screen (AID 651640);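 note: 0% = median of neutral control wells and 100% = median of positive control wells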
Conditions: DENV2-infected cells, cytopathic effect rescue, at 9.99 µM, stronger effect = higher value

| Compound | CPE inhibition |
| --- | --- |
| O=C(C[C@H]1CC[C@@H](NC(=O)Nc2ccc(F)cc2)[C@H](CO)O1)NCc1cccc(F)c1 | 1.45% (inactive) |
| O=C(Cc1ccccn1)N[C@H]1CC[C@@H](CC(=O)N2CCCCC2)O[C@@H]1CO | -2.26% (inactive) |
| COc1ccccc1NC(=O)N(C)C[C@H]1Oc2cc(Br)ccc2S(=O)(=O)N([C@H](C)CO)C[C@@H]1C | 10.7% (inactive) and 3.12% (inactive) |
| COc1cccc(C(=O)N2C[C@@H]3[C@H](c4ccccc42)[C@H](CO)N3Cc2ccccc2F)c1 | 6.58% (inactive) |
| COc1ccc(NC(=O)c2cn(-c3ccccc3)nc2SC)cc1 | 30.9% (active) |
| C[C@@H]1CN([C@@H](C)CO)C(=O)c2cc(NC(=O)Nc3ccc(C(F)(F)F)cc3)ccc2O[C@@H]1CN(C)Cc1ccncc1 | 31.1% (active) |
| Cc1noc(C)c1NC(=O)Nc1ccc2c(c1)C(=O)N([C@H](C)CO)C[C@H](C)[C@H](CN(C)Cc1ccc(C(=O)O)cc1)OCCCC[C@H](C)O2 | 3.28% (inactive) |
| COc1ccccc1NC(=O)N[C@H]1C=C[C@@H](CC(=O)N[C@@H](C)c2ccccc2)O[C@@H]1CO | 20.2% (active) |
| COc1ccc(NC(=O)Nc2ccc3c(c2)C(=O)N([C@@H](C)CO)C[C@@H](C)[C@@H](CN(C)S(=O)(=O)c2ccc(C)cc2)OCCCC[C@H](C)O3)cc1 | -2.48% (inactive) |
| CO[C@@H]1CN(C)C(=O)c2cc(NS(=O)(=O)c3cn(C)cn3)ccc2OC[C@@H](C)NC[C@H]1C | -0.807% (inactive) |
| C[C@@H]1CN([C@@H](C)CO)C(=O)Cc2cc(NC(=O)Nc3ccc(F)cc3)ccc2O[C@@H]1CN(C)S(=O)(=O)c1ccccc1 | 76.2% (active) |
| CC(C)(C)[S@@](=O)N1Cc2cc(C(=O)N3CCOCC3)nc(-c3cccc(-c4ccc(C#N)cc4)c3)c2[C@H]1CCO | -2.86% (inactive) |
| CC(=O)N1[C@H](CO)[C@@H](c2ccc(-c3ccccc3)cc2)[C@H]1CNC(=O)C1CC1 | -7.62% (inactive) |
| COc1ccc2c3c([nH]c2c1)[C@@H](CO)N(Cc1nccs1)CC31CCN(C(=O)C2CCCC2)CC1 | -11.8% (inactive) |
| O=C(C[C@H]1CC[C@H]2[C@@H](COC[C@@H](O)CN2C(=O)c2ccc3c(c2)OCO3)O1)NC1Cc2ccccc2C1 | 32.6% (active) |
| COc1cccc(-c2cn(CC[C@H]3CC[C@H](NC(=O)CN(C)C)[C@H](CO)O3)nn2)c1 | -8.73% (inactive) |
| C[C@@H]1CN([C@@H](C)CO)C(=O)c2cc(C#CCc3ccccc3)cnc2O[C@@H]1CN(C)C(=O)C1CCOCC1 | 95.4% (active) |
| Cc1ccc(S(=O)(=O)Nc2ccc3c(c2)C(=O)N([C@@H](C)CO)C[C@H](C)[C@@H](CN(C)C(=O)Nc2ccc(F)cc2)OCCCC[C@H](C)O3)cc1 | 0.458% (inactive) |
| C[C@H]1CN([C@@H](C)CO)C(=O)c2cccc(NC(=O)C3CCOCC3)c2O[C@@H]1CN(C)C | 39.5% (active) |
| COc1cc(CN2CC3(CN(S(=O)(=O)c4cn(C)cn4)C3)c3c(n(C)c4cc(OC)ccc34)[C@H]2CO)cc(OC)c1 | 58.8% (active) |
| CC(C)NC(=O)Nc1ccc2c(c1)C(=O)N(C)[C@H]1CC[C@H](CC(=O)NCC3CCCCC3)O[C@@H]1CO2 | -11% (inactive) |
| C[C@@H]1CN([C@H](C)CO)C(=O)c2cccc(NC(=O)C3CCCCC3)c2O[C@@H]1CN(C)C(=O)NC1CCCCC1 | 21.7% (active) |
| O=C(C[C@H]1CC[C@H](NC(=O)Nc2ccc(C(F)(F)F)cc2)[C@H](CO)O1)NCCN1CCCC1 | 1.56% (inactive) |
| COc1ccc(C(=O)/C=C/c2cccnc2)c(OC)c1 | -6.66% (inactive) |
| COc1ccc(S(=O)(=O)N(C)C[C@H]2OCCCC[C@H](C)Oc3ccc(NC(=O)Nc4ccc5c(c4)OCO5)cc3C(=O)N([C@@H](C)CO)C[C@@H]2C)cc1 | -7.54% (inactive) |
| CC(=O)N1CC2(C1)[C@H](c1ccccc1)[C@@H](CO)N2C(=O)Cc1ccccc1 | 4.56% (inactive) |
| Cc1ccc(F)cc1S(=O)(=O)N[C@@H]1CCN(Cc2ccc(-c3ccccc3)cc2)C1 | -7.61% (inactive) |

| Compound | CPE inhibition |
| --- | --- |
| CCO[C@H]1OC(C(=O)O)=C[C@@H](C2CCCCC2)[C@@H]1CCCO | 45.4% (active) |
| CC(C)NC(=O)N(C)C[C@@H]1OCCCC[C@@H](C)Oc2ccc(NC(=O)c3ccccc3)cc2C(=O)N([C@@H](C)CO)C[C@H]1C | 3.29% (inactive) |
| C[C@@H]1CN([C@H](C)CO)C(=O)c2cc(NC(=O)Nc3ccccc3)ccc2O[C@@H](C)CCCCO[C@H]1CN(C)Cc1ccc(C(F)(F)F)cc1 | -1.92% (inactive) |
| C[C@@H]1CN([C@H](C)CO)C(=O)c2cc(NC(=O)Nc3ccccc3)ccc2O[C@@H](C)CCCCO[C@@H]1CN(C)Cc1ccncc1 | -2.85% (inactive) |
| O=C(c1cccnc1)N1CC(=O)N2[C@H](CO)[C@@H](c3ccc(-c4ccc(F)cc4)cc3)[C@@H]2C1 | -0.715% (inactive) |
| C/C=C/c1ccc([C@@H]2[C@H](CO)N(CC3CCCC3)C23CN(C(=O)CC)C3)cc1 | 2.47% (inactive) |
| CO[C@H]1CN(C)C(=O)c2ccc(NS(=O)(=O)c3ccccc3)cc2OC[C@@H](C)N(Cc2nccs2)C[C@@H]1C | -6.98% (inactive) |
| O=C(O)/C=C/c1ccc(OCCCF)cc1 | -4.88% (inactive) |
| COc1cccc(C(=O)NCCSc2ccc(Br)cc2)c1 | 14.3% (inactive) |
| Cc1ccc(S(=O)(=O)Nc2ccc3c(c2)C(=O)N([C@@H](C)CO)C[C@@H](C)[C@H](CN(C)Cc2ccncc2)O3)cc1 | 35.3% (active) |
| CO[C@@H]1CN(C)C(=O)c2cc(NC(=O)c3ccccc3)ccc2OC[C@@H](C)N(C(C)=O)C[C@@H]1C | -5.72% (inactive) |
| COc1ccc(-c2sc3ccccc3c2-c2ccc(OCCN3CCOCC3)cc2)cc1 | 9.44% (inactive) |
| Cc1cc(C(=O)NNC(=O)c2ccccc2O)c(C)o1 | -2.62% (inactive) |
| CO[C@H]1CN(C)C(=O)c2ccc(NS(=O)(=O)c3cn(C)cn3)cc2OC[C@H](C)N(C)C[C@H]1C | -10.1% (inactive) |
| CC(C)(C)NC(=O)C(CCc1ccccc1)n1c(=O)c(-c2ccccc2)nc2ccccc21 (centres undefined) | 8.63% (inactive) |
| CC(C)CC#Cc1ccc([C@H]2[C@@H](CO)N3C(=O)CN(C(=O)CN4CCOCC4)C[C@H]23)cc1 | -8.34% (inactive) |
| COCC(=O)Nc1ccc2c(c1)[C@H]1C[C@H](CC(=O)OC)O[C@@H](CO)[C@H]1O2 | -10.3% (inactive) |
| Cn1cnc(S(=O)(=O)N2C[C@@H]3N[C@H](C2)C3c2ccc(-c3ccccc3F)cc2)c1 (some centres undefined) | 72.2% (active) and -4.36% (inactive) |
| CCN1C(=O)N[C@@H](CCc2ccccc2)C(C(=O)OC)=C1C | -5.47% (inactive) |
| CCCN1C[C@@H](C)[C@@H](OC)CN(C)C(=O)c2ccc(NC(=O)CC(F)(F)F)cc2OC[C@H]1C | 1.09% (inactive) |
| C[C@H](CO)N1C[C@H](C)[C@@H](CN(C)C)Oc2ccc(NS(=O)(=O)c3cccs3)cc2C1=O | -7.81% (inactive) |
| O=C(C1CCOCC1)N1CC(=O)N2[C@H](CO)[C@H](c3ccc(C#CC4CCCCC4)cc3)[C@H]2C1 | -10.5% (inactive) |
| CCCNC(=O)N1CC2(C1)[C@H](c1ccccc1)[C@@H](CO)N2Cc1cccc(Cl)c1 | -0.258% (inactive) |
| C[C@H]1CN([C@@H](C)CO)C(=O)c2cc(Br)cnc2O[C@@H]1CN(C)C(=O)c1ccccc1F | 2.37% (inactive) |
| C[C@@H]1CN([C@H](C)CO)C(=O)Cc2cc(NC(=O)Nc3cccc4ccccc34)ccc2O[C@@H]1CN(C)Cc1ccc(C(=O)O)cc1 | -18.4% (inactive) |
| C[C@H]1CN([C@@H](C)CO)C(=O)c2cc(Br)cnc2O[C@@H]1CN(C)S(=O)(=O)c1ccc(F)cc1 | -4.52% (inactive) |
| Cc1ccc(CC2(C)C(=O)Nc3ccc(OC(F)(F)F)cc32)cc1 (centres undefined) | 6.39% (inactive) |

| Compound | CPE inhibition |
| --- | --- |
| C[C@@H]1CN([C@H](C)CO)C(=O)c2cc(NC(=O)Nc3ccc4c(c3)OCO4)ccc2O[C@H]1CN(C)C(=O)Nc1ccccc1 | 6.05% (inactive) |
| COc1ccc(OC)c(/C(C)=N\NC(=O)c2cc3cc(Cl)ccc3n2C)c1 | 69.2% (active) |
| Cc1ccccc1S(=O)(=O)N1[C@H](C#N)[C@H](c2ccccc2)[C@H]1CO | 9.21% (inactive) |
| COc1ccc(NC(=O)N(C)C[C@@H]2Oc3c(NC(=O)Nc4cccc5ccccc45)cccc3C(=O)N([C@@H](C)CO)C[C@H]2C)cc1 | 23.2% (active) |
| CCCC/C=C/c1cccc2nncn12 | 28.7% (active) |
| CC(=O)N1C[C@@H]2[C@H](c3ccccc31)[C@H](CO)N2C(=O)Nc1ccc(F)cc1 | -5.97% (inactive) |
| C[C@@H]1CN([C@H](C)CO)C(=O)c2cccc(NC(=O)NC3CCCCC3)c2O[C@@H]1CN(C)CC1CCCCC1 | -11% (inactive) |
| C[C@@H]1CCCCO[C@@H](CN(C)C(=O)Nc2ccc(F)cc2)[C@H](C)CN([C@@H](C)CO)C(=O)c2cc(NS(C)(=O)=O)ccc2O1 | -6.59% (inactive) |
| COc1ccc2c3c([nH]c2c1)[C@@H](CO)N(Cc1cccc(F)c1)CC31CN(CC2CC2)C1 | 2.63% (inactive) |
| COc1ccc(C#Cc2cnc3c(c2)C(=O)N([C@H](C)CO)C[C@@H](C)[C@@H](CN(C)C(=O)CN(C)C)O3)cc1 | 33.2% (active) |
| N#Cc1cccc(-c2ccc(C3[C@H]4CNC[C@@H]3N4Cc3cncnc3)cc2)c1 (some centres undefined) | -5.94% (inactive) |
| O=C(CN1CCOCC1)Nc1ccccc1 | 1.83% (inactive) |
| COc1ccc(S(=O)(=O)N(C)C[C@H]2Oc3c(NC(=O)CCCCCC(=O)Nc4ccccc4N)cccc3C(=O)N([C@H](C)CO)C[C@H]2C)cc1 | -2.7% (inactive) |
| C[C@H](CO)N1C[C@H](C)[C@H](CN(C)S(=O)(=O)c2ccc(C#N)cc2)Oc2ncc(-c3cccc(F)c3)cc2C1=O | 2.2% (inactive) |
| CO[C@H]1CN(C)C(=O)c2ccc(NC(=O)C3CC3)cc2OC[C@H](C)N(CCc2ccccc2)C[C@@H]1C | 4.92% (inactive) |
| COc1ccc(-c2cc(NC=O)c3ncc(-c4ccccc4)n3c2)cc1OC | 8.91% (inactive) |
| COCC(=O)N1[C@H](CNC(=O)c2ccccn2)[C@H](c2ccccc2)[C@@H]1CO | 35.1% (active) |
| CC(C)(C)[S@](=O)N1Cc2cc(C(=O)N3CCCCC3)nc(-c3cccc(-c4ccccc4F)c3)c2[C@@H]1CCO | 1.74% (inactive) |
| COc1ccc2c3c([nH]c2c1)[C@@H](CO)N(C(=O)C1CC1)CC31CCN(Cc2nccs2)CC1 | 25.2% (active) |
| O=C(C[C@@H]1C[C@H]2c3cc(NS(=O)(=O)c4ccc(F)cc4)ccc3O[C@H]2[C@H](CO)O1)NC1CCCC1 | -5.59% (inactive) |
| CN(C)CC(=O)N[C@@H]1CC[C@H](CCn2cc(C3CCCC3)nn2)O[C@H]1CO | 77.7% (active) |
| CC(=O)c1ccc(S(=O)(=O)NCC2CCN(C(=O)C(=O)c3cccs3)CC2)cc1 | -2.02% (inactive) |
| COc1ccccc1CNC(=O)CCCN1C(=O)NC2(CCCC2)C1=O | 54.7% (active) |
| O=C(NCc1ccncc1)c1ccc(NS(=O)(=O)c2cccc([N+](=O)[O-])c2)cc1 | -0.812% (inactive) |
| COc1ccccc1CN1CC[C@@H]2[C@@H](CO)Nc3ccc(C#Cc4ccccc4)cc3[C@@H]21 | -32.6% (inactive) |
